An excerpt weighted towards active compounds, which were near 2.3% of everything screened.
bovine MsrA act: activates bovine MsrA enzyme. activation, % at 10.6 µM. actives 0.3% (n = 360,000). purified bovine MsrA, absorbance read-out. AID 602163; in the data active means activation above about 7.5%
MsrA inh: inhibitors of bovine MsrA. inhibition, % at 15.5 µM. purified bovine MsrA, absorbance read-out. actives 0.75% (n = 360,000). AID 651718; in the data active means inhibition above about 4.5%
PP5 primary: blocks human protein phosphatase 5 activity | actives 0.18% (n = 320,000) | P53041 | AID 1987 | purified PP5c, OMFP substrate fluorescence | inhibition, % at 6.7 µM;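 active means inhibition above the campaign's mean inhibition across all tested compounds plus 3 SD, cut at about 9.5% in these data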
PP1 counter: PP1-alpha (human) inhibition in PP5 counter-screen; P62136; purified PP1alpha, OMFP fluorescence; inhibition, % at 6.7 µM; actives 0.9% (n = 320,000);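 active means inhibition above the mean inhibition of all tested compounds plus 3 SD, computed separately for each screening campaign, cut at about 15% in these data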
Target sequence (P62136 whole entry, looked up): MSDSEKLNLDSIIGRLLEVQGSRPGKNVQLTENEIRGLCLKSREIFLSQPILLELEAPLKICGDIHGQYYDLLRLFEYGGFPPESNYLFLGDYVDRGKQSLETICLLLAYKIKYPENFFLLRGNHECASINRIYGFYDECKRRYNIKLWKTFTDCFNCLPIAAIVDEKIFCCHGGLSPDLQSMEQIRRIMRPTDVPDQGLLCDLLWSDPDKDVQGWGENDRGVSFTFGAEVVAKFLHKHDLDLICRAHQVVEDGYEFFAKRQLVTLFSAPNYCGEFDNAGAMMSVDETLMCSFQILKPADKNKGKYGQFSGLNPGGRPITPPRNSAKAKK
ZTA counter: blocks Epstein-Barr virus ZTA, an EBNA-1 counter-screen. actives 0.15% (n = 320,000). inhibition, % at 11 µM. ZTA-DNA binding, fluorescence polarization. P03206. AID 2234; in the data active means inhibition above about 33%
Target sequence (P03206 whole entry, looked up): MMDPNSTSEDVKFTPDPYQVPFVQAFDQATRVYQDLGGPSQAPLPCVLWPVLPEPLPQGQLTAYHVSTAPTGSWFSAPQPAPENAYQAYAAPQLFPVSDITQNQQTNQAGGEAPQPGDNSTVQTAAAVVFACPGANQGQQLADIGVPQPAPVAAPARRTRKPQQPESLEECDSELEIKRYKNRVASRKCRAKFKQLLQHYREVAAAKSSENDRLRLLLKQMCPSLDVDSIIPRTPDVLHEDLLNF
EBNA-1 inh: blocks EBNA-1 binding to DNA. AID 1950. actives 0.34% (n = 300,000). inhibition, % at 14.8 µM. EBNA-1 DNA binding, fluorescence polarization; in the data active means inhibition above about 28%
MsrA act confirm: bovine methionine sulfoxide reductase A activation confirmed; purified bovine MsrA, absorbance read-out; AID 602270; shares compounds with bovine MsrA act; activation, % at 10.6 µM; actives 12% (n = 1,000); in the data active means activation above about 4%;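 further: enzyme coupled to thioredoxin and thioredoxin reductase with NADPH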
Of the large screens only hits and unclear results are named; the others gave an inactive call (follow-up assays come after a bar, where shown); ! = repeats disagree.

COC(=O)CNC(=O)CNC(=O)c1nn(-c2ccc(OC)c(Cl)c2)c(=O)c2ccccc12	none
Cc1ccc(S(=O)(=O)NC(C(=O)Oc2cc3oc(=O)cc(C)c3cc2Cl)C(C)C)cc1 (configuration not stated)	none
CC[C@H]1C(=O)[C@@H](Cc2ccccc2)[C@@H]2CCN3C(=O)CCC[C@H]1[C@H]23	bovine MsrA act 17.3 (no result: PP5 primary, PP1 counter, ZTA counter, EBNA-1 inh) | MsrA act confirm inactive
COc1ccccc1[C@]1(C)ON(c2ccccc2C(F)(F)F)C1=O	none (no result: EBNA-1 inh)
Cc1ccc(-n2[nH]c(C)c(C=Nc3ccc4[nH]c(=O)[nH]c4c3)c2=O)cc1	bovine MsrA act 7.8 | MsrA act confirm inactive
Cc1ccccc1Nc1nnc(SCC(=O)NC(=O)Nc2ccc3c(c2)OCCO3)s1	none (no result: bovine MsrA act, MsrA inh)
Cc1nn(CC(=O)Nc2ccc(C(=O)N3CCCC3)cc2)c(=O)c2ccccc12	none
Cc1cc(NS(=O)(=O)c2ccc(NC(=O)CCCC(=O)O)cc2)nc(C)n1	bovine MsrA act 8.2 | MsrA act confirm inactive
CC(C)N(C(=O)CSc1ncnc2sc(-c3ccccc3)cc12)C(C)C	bovine MsrA act 9.1 | MsrA act confirm inactive
COc1ccc(S(=O)(=O)CC(O)CN2CCCC2=O)cc1 (configuration not stated)	none
COc1ccc(C2CC(Cn3cc(C#N)c(=O)n(C)c3=O)ON2C)cc1 (configuration not stated)	bovine MsrA act 9.3 | MsrA act confirm inactive
CCOC(=O)/C(C#N)=C/c1cn(CCC(=O)O)nc1-c1ccccc1	none
Cc1cccc(NC(=O)CSc2nnc3ccc(-c4ccccn4)nn23)c1	none
CC(C)CNc1nc(N)c([N+](=O)[O-])c(NCC2CCCO2)n1 (configuration not stated)	none
CC(=O)Nc1ccc(S(=O)(=O)NC2=C(N3CCN(C)CC3)C(=O)c3ccccc3C2=O)cc1	bovine MsrA act 25.9 | MsrA act confirm inactive
CCOc1ccccc1NC(=S)N1CCN(c2cccc(OC)c2)CC1	bovine MsrA act 8.5 | MsrA act confirm inactive
Cc1ccc(-n2c([C@@H]3C[C@H]3c3ccccc3)n[nH]c2=S)cc1	bovine MsrA act 8.9 | MsrA act confirm inactive
CC(=O)Nc1ccc(C(=O)OCC(=O)c2cccc([N+](=O)[O-])c2)cc1	bovine MsrA act 8.4 | MsrA act confirm inactive
Cc1cc(C)c2c(c1)NC(c1cc3c(cc1Br)OCO3)C1CC=CC21 (configuration not stated)	none
O=S1(=O)CCOC[C@H](c2ccccc2)N1Cc1cccc(F)c1	bovine MsrA act 11.0 | MsrA act confirm inactive
COC(=O)c1cc2c(c3c4cc(C)ccc4n(S(=O)(=O)c4ccc(C)cc4)c13)C(=O)N(Cc1ccccc1OC)C2	none (no result: bovine MsrA act, PP5 primary, PP1 counter, ZTA counter, EBNA-1 inh)
CC(C)CCNC(=S)Nc1ccc([N+](=O)[O-])cc1	none
Cc1cc(C(=O)CSc2nnnn2-c2ccc(Cl)cc2)c(C)n1CC1CCCO1 (configuration not stated)	none
Cc1ccccc1OC(=O)n1c(=S)oc2cc(Cl)ccc21	bovine MsrA act 9.0 | MsrA act confirm inactive
C#CCOCCOCCOCCNc1nc(N2CCOCC2)nc(N2CCN(C(=O)Cn3cc(CCCCN)nn3)CC2)n1	none (no result: PP5 primary, PP1 counter, ZTA counter, EBNA-1 inh)
C=CCNC(=S)NNC(=O)c1cccc(Br)c1	none
O=c1c2ccc(F)cc2sn1-c1ccccc1	bovine MsrA act 12.9 (no result: PP5 primary, PP1 counter, ZTA counter, EBNA-1 inh) | MsrA act confirm 8.0
CCN(CC)c1ccc(C(NC(=O)C(C)C)c2ccc3cccnc3c2O)cc1 (configuration not stated)	none (no result: PP5 primary, PP1 counter, ZTA counter, EBNA-1 inh)
C[C@@H]1CN([C@H](C)CO)C(=O)CCCn2nncc2CO[C@@H]1CN(C)S(=O)(=O)c1ccc2c(c1)OCCCO2	bovine MsrA act 12 (no result: PP5 primary, PP1 counter, ZTA counter, EBNA-1 inh) | MsrA act confirm inactive
CC(=O)N1CCN(S(=O)(=O)c2cccc(C(=O)NCCC3=CCCCC3)c2)CC1	none
O=C(/C=C/c1ccccc1)C1=C(O)C(=O)N(CCO)C1c1cccc([N+](=O)[O-])c1 (configuration not stated)	bovine MsrA act 9.9 | MsrA act confirm inactive
COC(=O)CSc1nnc(-c2ccc(S(=O)(=O)N3CCC(C)CC3)cc2)o1	none
Cc1[nH]c(=S)sc1Cc1ccc(Cl)c(Cl)c1	none (no result: bovine MsrA act)
COC(=O)C1=C(C)N(Cc2ccc(C(F)(F)F)cc2)C(=NCc2ccccc2C(F)(F)F)NC1c1ccccc1C(F)(F)F (configuration not stated)	none (no result: bovine MsrA act, PP5 primary, PP1 counter, ZTA counter, EBNA-1 inh)
NC(=O)C1CCCN(CC(O)COCc2ccc(Cl)cc2)C1 (configuration not stated)	none
O=C(Nc1n[nH]c(=S)s1)c1ccco1	bovine MsrA act 8.7 | MsrA act confirm inactive
Cc1cc(=O)[nH]c(SCC(=O)N2CCc3ccccc3C2)n1	bovine MsrA act 9.5 | MsrA act confirm inactive
COC(=O)C(C(=O)OC)C(C)C(C(=O)OC)C(=O)OC	none
CC1CCCN(C2=C(NS(=O)(=O)c3ccc(Br)cc3)C(=O)c3ccccc3C2=O)C1 (configuration not stated)	bovine MsrA act 8.9 | MsrA act confirm inactive
COc1ccc(CNCCNC(=O)c2cccs2)c(OC)c1OC	bovine MsrA act 18 | MsrA act confirm inactive
C#CCN1C=C(C(=O)OCC)C(C)N(Cc2ccccc2I)S1(=O)=O (configuration not stated)	bovine MsrA act 11.8 (no result: PP5 primary, PP1 counter, ZTA counter, EBNA-1 inh) | MsrA act confirm inactive
CC(=O)c1cc(C)ccc1OC(=O)c1ccncc1	none
O=C(/C=C/C=C/c1ccccc1)CC1(O)C(=O)N(CCc2ccccc2)c2ccccc21 (configuration not stated)	none
NC(=O)c1ccc(NC(=O)COC(=O)C2COc3ccccc3O2)cc1 (configuration not stated)	none (no result: PP5 primary, PP1 counter, ZTA counter, EBNA-1 inh)
CCCOc1ccc(C(=O)OCC(=O)c2c(N)n(C)c(=O)n(C)c2=O)cc1OCC	none
Cc1c2cnn(CC(=O)NCc3ccccn3)c(=O)c2c(C)n1Cc1ccccc1	bovine MsrA act 11.2 | MsrA act confirm inactive
O=C(CSc1ncnc2c1oc1ccccc12)Nc1cccc(C(F)(F)F)c1	bovine MsrA act 8.8 | MsrA act confirm inactive
Cc1ccc(-n2sc3cc(F)ccc3c2=O)c(C)c1	bovine MsrA act 13.9 (no result: PP5 primary, PP1 counter, ZTA counter, EBNA-1 inh) | MsrA act confirm inactive
COc1cccc(C(O)c2cnc(C(C)C)n2C)c1OC (configuration not stated)	none
CC(C)NC(=O)N(C)C[C@@H]1OCc2cn(nn2)CCCC(=O)N([C@H](C)CO)C[C@H]1C	bovine MsrA act 13 (no result: PP5 primary, PP1 counter, ZTA counter, EBNA-1 inh) | MsrA act confirm inactive
Fc1ccc(C(c2ccc(F)cc2)N2CCN(C/C=C/c3ccccc3)CC2)cc1	bovine MsrA act 8.4 | MsrA act confirm inactive
Cc1ccc(C(=O)NCCN2C3=NC[C@@H](Cc4ccccc4)N3C[C@H]2Cc2ccc(O)cc2)cc1Br	none
S=C(Nc1ccccc1Cl)NC1CC2CCCC(C1)N2C1CC1 (configuration not stated)	none
COc1ccc(S(=O)(=O)Nc2ccc3c(c2)C(=O)N([C@@H](C)CO)C[C@H](C)[C@H](CN(C)S(=O)(=O)c2ccc(F)cc2)O3)cc1	none (no result: PP5 primary, PP1 counter, ZTA counter, EBNA-1 inh)
Cc1cnc(C(=O)OCC(=O)Nc2cccc3ccccc23)cn1	bovine MsrA act 13 (no result: PP5 primary, PP1 counter, ZTA counter, EBNA-1 inh) | MsrA act confirm inactive
Cc1cccc(C)c1NC(=O)CN(C)C(=O)c1ccc(NS(=O)(=O)c2ccc3[nH]c(=O)[nH]c3c2)cc1	none
CCOC(=O)c1c(C)[nH]c(C(=O)CSc2nccc(C)n2)c1C	none
Cc1cc(C)cc(NC(=S)N2CCCC2)c1	bovine MsrA act 11.7 (no result: PP5 primary, PP1 counter, ZTA counter, EBNA-1 inh) | MsrA act confirm inactive
O=C(O)CSc1nnc(Cn2cnc3ccccc32)n1CCc1ccccc1	bovine MsrA act 8.8 | MsrA act confirm inactive

Screening data deposited in PubChem BioAssay by The Scripps Research Institute Molecular Screening Center.
